Hit rate of the full screen: of about 39,000 compounds, about 3,300 (8.5%) were called active. The sample as a whole holds a higher share of actives than the screen did.

The test concerns HepG2. In words: cytotoxicity call (relative viability < 0.9). As to conditions: 10 µM.
With `C[C@@H]1CCCCO[C@H](CN(C)S(=O)(=O)c2ccc(F)cc2)[C@H](C)CN([C@@H](C)CO)C(=O)c2cc(NC(=O)NC3CCCCC3)ccc2O1`, the cytotoxicity call was “inactive”. To `C[C@@H]1CN([C@H](C)CO)C(=O)c2cccc(NC(=O)Nc3ccc(F)cc3)c2O[C@H]1CN(C)C(=O)Nc1ccc(C(F)(F)F)cc1` belongs “inactive”. To `COc1ccc(S(=O)(=O)N2C[C@@H](O)COC[C@@H]3O[C@@H](CC(=O)NCc4ccc(Cl)c(Cl)c4)CC[C@H]32)cc1` belongs “active”; to `CN(C)Cc1cn(CC[C@@H]2CC[C@H](N)[C@@H](CO)O2)nn1`, “inactive”; to `COc1ccc(NC(=O)N(C)C[C@@H]2Oc3ccc(NS(C)(=O)=O)cc3CC(=O)N([C@@H](C)CO)C[C@@H]2C)cc1`, “inactive”. To `C[C@H](CO)N1C[C@H](C)[C@@H](CN(C)Cc2ccc(C(F)(F)F)cc2)OCCCC[C@H](C)Oc2ccc(NC(=O)CCC(F)(F)F)cc2C1=O` belongs “inactive”.

As for `C[C@H](CO)N1C[C@H](C)[C@H](CN(C)S(C)(=O)=O)Oc2ncc(C#Cc3ccc(C(F)(F)F)cc3)cc2C1=O`, the cytotoxicity call is “inactive”.

With `C[C@H](CO)N1C[C@H](C)[C@@H](CN(C)S(=O)(=O)c2cccs2)Oc2c(NC(=O)CCCN(C)C)cccc2C1=O`, the cytotoxicity call is “inactive”.

Consider `C[C@H](CO)N1C[C@H](C)[C@@H](CN(C)Cc2ccccc2)Oc2ccc(NC(=O)Nc3cccc4ccccc34)cc2CC1=O`, for which the cytotoxicity call is “active”. Next, `CC(C)N(CCOc1c(Br)cc(/C=C/C(=O)NCCCOc2c(Br)cc(CCN(C)C)cc2Br)cc1Br)C(C)C`: “active”; `C[C@@H]1CN([C@@H](C)CO)C(=O)c2cccc(NS(=O)(=O)c3cccs3)c2O[C@@H]1CN(C)Cc1ccc(-c2ccccc2)cc1`: “active”; `C[C@@H]1CN([C@@H](C)CO)C(=O)Cc2cc(NS(C)(=O)=O)ccc2O[C@@H]1CN(C)Cc1ccc(C(F)(F)F)cc1`: “inactive”. Next, `COCCNC(=O)C[C@H]1C[C@H]2c3cc(NC(=O)CN(C)C)ccc3O[C@H]2[C@@H](CO)O1`: “inactive”; `CC(C)CC#Cc1cnc2c(c1)C(=O)N([C@@H](C)CO)C[C@@H](C)[C@@H](CN(C)C(=O)CN1CCOCC1)O2`: “inactive”; `Cc1noc(C)c1S(=O)(=O)Nc1ccc2c(c1)C(=O)N([C@@H](C)CO)C[C@@H](C)[C@H](CN(C)Cc1ccc(C(F)(F)F)cc1)OCCCC[C@@H](C)O2`: “inactive”.

The values above are taken from the antibiotic and cytotoxicity screens of Wong et al. (2023).
